TRPML1 inh: human mucolipin-1 channel inhibition. activity change, negative = inhibition, % (concentration not given with the values). TRPML1-inducible cells, Ca2+ dye fluorescence, FDSS; active compounds read low; inhibition of EC80 agonist-evoked calcium signal. 390,000 tested, 0.02% active; in the data active means activity change below about -50%; inconclusive means between about -30% and that limit;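 further: stimulus is agonist 54-4 at its EC80 concentration; on the % scale 0 is the no-effect control and ±100 the full control effect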
Target sequence (Q9GZU1 whole entry, looked up): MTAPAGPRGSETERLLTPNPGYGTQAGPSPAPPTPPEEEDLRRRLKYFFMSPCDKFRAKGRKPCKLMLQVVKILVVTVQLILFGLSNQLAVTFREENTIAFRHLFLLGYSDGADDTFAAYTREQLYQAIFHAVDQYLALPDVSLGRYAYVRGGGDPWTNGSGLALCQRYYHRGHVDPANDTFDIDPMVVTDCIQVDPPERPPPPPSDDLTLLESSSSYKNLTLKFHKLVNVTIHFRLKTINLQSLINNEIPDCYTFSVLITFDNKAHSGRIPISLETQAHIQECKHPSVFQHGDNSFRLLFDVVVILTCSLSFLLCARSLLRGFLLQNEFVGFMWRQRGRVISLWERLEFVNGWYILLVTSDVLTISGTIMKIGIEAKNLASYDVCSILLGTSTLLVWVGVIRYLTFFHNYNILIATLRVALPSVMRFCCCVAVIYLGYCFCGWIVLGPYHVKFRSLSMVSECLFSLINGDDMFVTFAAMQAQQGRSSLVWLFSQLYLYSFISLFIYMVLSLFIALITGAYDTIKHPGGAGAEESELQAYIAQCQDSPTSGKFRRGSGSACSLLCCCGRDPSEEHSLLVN
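TRPML1-DL cells, Tet-induced overnight (~16 h, 37 °C) at 1,500 cells/well, were loaded with Ca8 no-wash dye plus quencher for 45-90 min at room temperature. Compounds were pinned during FDSS kinetic reading; agonist 54-4 at EC80 (4 uM final) then added.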
TRPV1 agonist: agonists of human vanilloid receptor 1 (TRPV1); Q8NER1; TRPV1-expressing cells, Fluo-8 calcium influx, agonist mode; activation, % at 8.33 µM; 320,000 tested, 0.19% active; AID 540275; in the data active means activation above about 80%; inconclusive means between about 30% and that limit; further: 0% is about no effect
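Fluo-8 calcium influx in TRPV1-expressing cells, kinetic read (ex 480/em 520 nm). Compound added and read 3 min for agonist activity, followed by capsaicin at EC20 final and 2 min further read for enhancement.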
TRPML1 agonist: activates the human TRPML1 channel; TRPML1-expressing cells, Ca2+ dye fluorescence, FDSS; AID 624414; 410,000 tested, 0.12% active; activation, % (concentration not given with the values); Q9GZU1; in the data active means activation above about 50%; inconclusive means mostly about 30% to 49%; further: 0% is about no effect
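Agonist activity was taken from a 110 s kinetic Ca2+ dye read on the FDSS after pinning compounds onto TRPML1-DL cells. The cells were seeded at 1,500/well with Tet inducer, incubated about 16 h, then dye-loaded at room temperature.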
TRPV1 potentiator: enhances activation of the human vanilloid receptor TRPV1; TRPV1-expressing cells, Fluo-8 calcium influx, capsaicin EC20 potentiation; potentiation, % at 8.33 µM; 320,000 tested, 0.02% active; AID 540277; in the data active means potentiation above about 80%; inconclusive means between about 30% and that limit; further: 0% is about no effect
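Cells expressing TRPV1 were dye-loaded with Fluo-8 and read kinetically: 10 s baseline, 3 min after compound (agonist portion), then 2 min after EC20 capsaicin (allosteric enhancer portion). Calcium-bound dye fluorescence at 480/520 nm.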
The depositor's hits bear a star. Rows were chosen to be rich in hits. Some 0.31% of all compounds tested hit in one or more screens of this group.

CCCCCCC[n+]1ccc(C)c2ccccc21 was read as TRPML1 agonist 0.2.
Screening Cc1ccc(C)c(NC(=O)CCc2nc3cccnc3n2Cc2cccs2)c1 returned TRPML1 inh 13.1 and TRPML1 agonist -0.8.
Screening CCN1CCc2c(sc(NC(=O)c3ccc(S(=O)(=O)N(CC)c4ccccc4)cc3)c2C(N)=O)C1 returned TRPML1 inh -8.1, TRPV1 agonist 28.0, TRPML1 agonist 60.6* and TRPV1 potentiator 1.5.
For CC(C)(C)n1ncc2c(=O)n(Cc3ccccc3SC(F)(F)F)cnc21 the results were TRPML1 inh 11.0 and TRPML1 agonist 1.0.
For Cc1cc(C)n(Cc2ccc(Cl)cc2Cl)c(=O)c1S(=O)(=O)c1ccccc1 the results were TRPML1 inh -2.6, TRPV1 agonist -0.1, TRPML1 agonist 71.3* and TRPV1 potentiator -10.8.
`Cc1ccc(S(=O)(=O)c2c(Nc3cc(F)ccc3F)sc(C(=O)c3ccc(F)cc3)c2N)cc1` gave TRPML1 inh -13.9 and TRPML1 agonist 16.3.
`CN(C)c1ccc2c3c(cccc13)C(=O)N(c1ccccc1)C2=O` gave TRPV1 agonist 1.5 and TRPV1 potentiator 2.4.
CC(C)CC(=NNC(=O)c1ccncc1)c1cc(Cl)ccc1O was read as TRPML1 inh 7.4 and TRPML1 agonist 70.5*.
O=C(Nc1cccnc1)c1ccc(N2CCCC2)c([N+](=O)[O-])c1 was read as TRPML1 inh 9.0, TRPV1 agonist 84.4*, TRPML1 agonist -0.5 and TRPV1 potentiator -16.9.
O=Nc1ccc(/C=C/c2ccnc3ccccc23)cc1 was read as TRPML1 agonist -0.7.
For CCc1ccc(/C=N/NC(=O)c2c[nH]c3ccccc23)s1 the results were TRPML1 inh -1.0, TRPV1 agonist 84.6*, TRPML1 agonist 3.3 and TRPV1 potentiator -13.6.
`Cc1ccc(NC(=O)c2cc3c(s2)CCCC3)cc1` gave TRPML1 inh 0.3, TRPV1 agonist 83.7*, TRPML1 agonist 0.8 and TRPV1 potentiator -12.2.
`COc1cccc(/C=C/C(=O)Nc2ccc3[nH]c(=O)[nH]c3c2)c1` gave TRPML1 inh 44.2, TRPV1 agonist 93.3*, TRPML1 agonist -0.3 and TRPV1 potentiator 4.2.
`Cc1cc(C)n(-c2nc3sc4c(c3c3nnc(SCC(N)=O)n23)CC(C)(C)OC4)n1` gave TRPML1 inh 4.9, TRPV1 agonist -0.2, TRPML1 agonist 1.1 and TRPV1 potentiator 2.4.
For Cc1cccc(S(=O)(=O)Nc2cc(Cl)ccc2N2CCOCC2)c1 the results were TRPML1 inh -16.2 and TRPML1 agonist 72.0*.
For CC(=O)Nc1ccc(N/C(N)=N/c2nc(C)cc(C)n2)cc1 the results were TRPML1 inh -1.5, TRPV1 agonist 2.5, TRPML1 agonist 0.6 and TRPV1 potentiator 3.6.
Cc1ccc(NC(=O)c2oc3ccccc3c2NC(=O)C2CC2)cc1 was read as TRPML1 inh -5.6, TRPV1 agonist inconclusive, TRPML1 agonist 1.0 and TRPV1 potentiator 8.6.
For Cc1sc2ccccc2[n+]1CCc1ccccc1 the results were TRPML1 agonist 2.6.
CCOc1ccc(-c2cc(C(=O)NCc3ccccc3Cl)c3ccccc3n2)cc1 was read as TRPML1 inh -4.5 and TRPML1 agonist -0.2.
For COc1ccc(CC(=O)NCc2ccc(-n3cccc3)cc2)cc1OC the results were TRPML1 inh 4.7, TRPV1 agonist 80.8*, TRPML1 agonist -1.2 and TRPV1 potentiator -24.1.
Cc1ccc(NC(=O)N2CCN(c3ccc(Cl)c(Cl)c3)CC2)cc1 was read as TRPML1 inh -3.8 and TRPML1 agonist 0.8.
Screening Cc1ccc(S(=O)(=O)Nc2cc(C(F)(F)F)ccc2N2CCOCC2)cc1C returned TRPML1 inh -11.1, TRPV1 agonist 28.0, TRPML1 agonist 85.3* and TRPV1 potentiator -16.4.
`CC(=O)N1CCOc2ccc(S(=O)(=O)N3CCC(C)CC3)cc21` gave TRPML1 inh -59.2*, TRPV1 agonist -2.9, TRPML1 agonist 0.2 and TRPV1 potentiator 14.7.
Screening Cn1c(=O)c(NCCc2ccccc2)c2c3c(cccc31)C(=O)c1ccccc1-2 returned TRPML1 inh -11.4, TRPV1 agonist 92.5*, TRPML1 agonist 104.4* and TRPV1 potentiator 22.6.
`O=C(N/N=C/c1cccnc1)c1ccc2c(c1)OCO2` gave TRPML1 inh 15.1, TRPV1 agonist 90.3*, TRPML1 agonist 0.3 and TRPV1 potentiator -36.1.
`O=C(c1cc(COc2ccc(F)cc2Cl)on1)N1CCCCCC1` gave TRPML1 inh 6.6, TRPV1 agonist 24.6, TRPML1 agonist 0.0 and TRPV1 potentiator -13.4.
Screening O=c1cc(-c2ccccc2)oc2cc(O)ccc12 returned TRPML1 inh 4.5 and TRPML1 agonist 1.6.
Cc1ccc(NC(=O)C2=CCN(S(=O)(=O)c3ccc(F)cc3)CC2)c(C)c1 was read as TRPML1 inh -19.2, TRPV1 agonist inconclusive, TRPML1 agonist 0.5 and TRPV1 potentiator -14.4.
`Cc1cccc(N2CCN(C(=O)c3cnn(-c4ccc(F)cc4F)c3C3CCN(C(=O)OC(C)(C)C)CC3)CC2)c1C` gave TRPML1 inh -62.8* and TRPML1 agonist 93.3*.
CC(C)(C)CC(C)(C)N=C1Nc2ccc(Cl)cc2N[C@]12C[C@H]1CCCC(=O)N3CC[C@@H](C2)[C@@H]13 was read as TRPML1 agonist -0.4.
Cc1nc2c(C(=O)NCCC(C)C)cnn2c(C)c1Cc1c(F)cccc1Cl was read as TRPML1 inh 6.6 and TRPML1 agonist -0.5.
C=CC[C@H](c1ccc(F)cc1)N(CC(C)C)S(=O)(=O)C=C was read as TRPML1 agonist 21.2.
Screening Cc1c(F)cccc1Cn1cnc2c(cnn2C(C)(C)C)c1=O returned TRPML1 inh -1.0 and TRPML1 agonist 1.9.
`CC(C)(C)n1ncc2c(=O)n(Cc3ccc(Cl)c(C(F)(F)F)c3)cnc21` gave TRPML1 inh 29.0 and TRPML1 agonist 0.3.
`COc1cc(/C=N/N2C(=O)CSC2=S)ccc1O` gave TRPML1 inh -15.4, TRPV1 agonist -0.5, TRPML1 agonist 1.6 and TRPV1 potentiator 3.1.
O=C(CCC(=O)N1CCCC(Nc2ccccc2)C1)c1ccc(F)cc1 (configuration not stated) was read as TRPML1 inh 2.2, TRPV1 agonist 86.5*, TRPML1 agonist -0.7 and TRPV1 potentiator -5.0.
Screening CC(=O)Nc1cc(O)c2nonc2c1O returned TRPML1 agonist -0.4.
O=C(O)c1cccc(N2C(=O)c3cccc4c(Cl)ccc(c34)C2=O)c1 was read as TRPML1 inh -3.8, TRPV1 agonist -3.4, TRPML1 agonist 0.0 and TRPV1 potentiator 13.0.
`CC(=O)c1ccc(N2CCN(C(=O)Nc3ccc(C)cc3)CC2)cc1` gave TRPML1 inh -23.8, TRPV1 agonist 93.5*, TRPML1 agonist 2.4 and TRPV1 potentiator 0.0.
Screening CCN1CCN(S(=O)(=O)c2ccc(Cl)c(C(=O)Nc3cc(Cl)ccc3N3CCOCC3)c2)CC1 returned TRPML1 inh -20.5, TRPV1 agonist 23.3, TRPML1 agonist 73.7* and TRPV1 potentiator -12.2.

Bioassay records deposited in PubChem BioAssay by National Center for Advancing Translational Sciences (NCATS).
